This passage reports growth results from PubChem BioAssay (NCI).

Among the test systems are HT29 colon; SNB-75 CNS; SNB-19 CNS; PC-3 prostate; SK-MEL-5 melanoma; UACC-62 melanoma; LOX IMVI melanoma; SK-MEL-28 melanoma; U251 CNS.
Common to all, as to assay: NCI-60 one-dose screen, 48 h (100 = growth as untreated, 0 = no growth, -100 = all killed)
Common to all, as to settings: 10 µM

Compounds without any hit were thinned out: in the full panel of roughly 83,000, 20% have a hit.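 Results are percent growth after 48 hours of single-concentration exposure. 100 means growth as in untreated cells, lower positive values show inhibition; negative values down to -100 show cell death.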 Values without a mark were called inactive. Calls of active or inactive are those of the source. How the source made its calls: active means growth percent below 10; inactive means the rest.

Turning to `CCn1c(CSc2nc3ccccc3c(=O)n2CCc2ccccc2)n[nH]c1=S`, the growth in the test with HT29 colon was 88.2%; in the test with SNB-75 CNS it was 107%; in the test with SNB-19 CNS, 106%; in the test with PC-3 prostate, 83.9%; in the test on SK-MEL-5 melanoma, 82.4%; in the test with UACC-62 melanoma, 85.2%. Moreover, the values for the growth in the test with LOX IMVI melanoma and with SK-MEL-28 melanoma were 74.2% and 106%, respectively.

With `CS(=O)(=O)c1nccc(-c2c(-c3cccc(OCc4ccc(F)cc4)c3)nc3sccn23)n1`, the growth with HT29 colon was 82.9%; in the test on SNB-75 CNS it was 95.9%; with SNB-19 CNS, 83.2%; with U251 CNS it was 96.6%; with PC-3 prostate it was 59.3%; in the test with SK-MEL-5 melanoma, 5.39% (active). Also, the growth in the test on UACC-62 melanoma is 60.1%; with LOX IMVI melanoma it was 36.6%; with SK-MEL-28 melanoma it was 62.8%.

For the compound `COc1cc2c3c(n([C@@H]4CCOC4)c(=O)c2cc1OC)-c1cc2c(cc1C3=O)OCO2`, the growth in the test with HT29 colon was 42.9%; in the test with SNB-75 CNS, 38%; with SNB-19 CNS, 30.1%; in the test with U251 CNS, 13.4%; with SK-MEL-5 melanoma, 14.2%; in the test with UACC-62 melanoma, 3.12% (active). Further, the growth was 9.49% (active) in the test with LOX IMVI melanoma and 73.2% with SK-MEL-28 melanoma.

`CCCCC/C=C/C/C=C/CCCCCCCC1=NC(C)(C)CN1C(C)C`: the growth was -21% (active) in the test with HT29 colon; 42.7% in the test on SNB-75 CNS; 47.3% with SNB-19 CNS; 0.562% (active) in the test on U251 CNS; 28.9% in the test with PC-3 prostate; 30.1% with SK-MEL-5 melanoma. Moreover, the values for the growth with UACC-62 melanoma and in the test with SK-MEL-28 melanoma were 15.1% and 72%, respectively.

Turning to `CC(=O)[C@@]12O[C@](C)(c3ccccc3)O[C@@H]1CC1C3CCC4=CC(=O)CC[C@]4(C)C3CC[C@@]12C` (stereo not given in full), the growth in the test with HT29 colon was 69.6%; in the test on SNB-75 CNS, 79.5%; in the test with SNB-19 CNS, 85.3%; with U251 CNS it was 72.3%; in the test with PC-3 prostate it was 31.1%; in the test on SK-MEL-5 melanoma, 55.1%. The growth is 63% in the test on UACC-62 melanoma, 72.3% in the test with LOX IMVI melanoma and 99% in the test on SK-MEL-28 melanoma.

Consider `CC[N+](CC)=c1ccc2nc3c(cc(NCc4ccccc4)c4ccccc43)oc-2c1`, for which the growth is -62.9% (active) in the test with HT29 colon; -79.7% (active) in the test on SNB-19 CNS; -95% (active) in the test on U251 CNS; -19% (active) in the test on PC-3 prostate; -97.4% (active) in the test on SK-MEL-5 melanoma; -73% (active) in the test with UACC-62 melanoma. Besides, in the test with LOX IMVI melanoma, the growth was -64.2% (active).

With `Nc1ccccc1NC(=O)c1ccc(CCCC(=O)Nc2ccc(C3CC3N)cc2)cc1` (stereo not given), the growth is 9.38% (active) in the test on HT29 colon; 66.4% in the test with SNB-75 CNS; 49.7% in the test with SNB-19 CNS; 4.65% (active) with U251 CNS; -41.1% (active) in the test on SK-MEL-5 melanoma; -24.8% (active) with UACC-62 melanoma. The growth is 12.8% in the test with LOX IMVI melanoma and 18% with SK-MEL-28 melanoma.

With `O=C1/C=C/[C@@H](O)[C@@H]2C[C@@H](O)C[C@H]2/C=C/CCC[C@H](CCc2ccc(NC(=S)Nc3ccc4c(c3)C(=O)OC43c4ccc(O)cc4Oc4cc(O)ccc43)cc2)O1`, the growth in the test on HT29 colon was 1.54% (active); in the test with SNB-75 CNS, 48.9%; with SNB-19 CNS, 34.1%; in the test with U251 CNS it was 20%; in the test with PC-3 prostate it was 23.3%; in the test with SK-MEL-5 melanoma, -87.2% (active). Besides, the growth is 16.3% with UACC-62 melanoma, -51.4% (active) with LOX IMVI melanoma and 9.95% (active) with SK-MEL-28 melanoma.

With `CO[C@H]1CC(O[C@@H]2/C(C)=C/C[C@@H]3C[C@@H](C[C@]4(C=C[C@H](C)[C@@H](C5CCCCC5)O4)O3)OC(=O)[C@@H]3C=C(C)[C@@H](O)[C@H]4OC/C(=C\C=C\[C@@H]2C)[C@]43O)O[C@@H](C)C1O[C@H]1C[C@H](OC)[C@@H](O)[C@H](C)O1` (stereo not given in full), the growth in the test with HT29 colon was -71.9% (active); in the test with SNB-75 CNS, -66.8% (active); in the test with SNB-19 CNS, -5.35% (active); in the test with U251 CNS it was -91.2% (active); in the test with PC-3 prostate, -59.6% (active); with SK-MEL-5 melanoma, -97.8% (active). Further, the growth in the test on UACC-62 melanoma is -78.1% (active); with SK-MEL-28 melanoma, -64.6% (active).

For the compound `CC(C)[N+]1(C)C2CC[C@@H]1CC(OC(=O)C(CO)c1ccccc1)C2` (stereo not given in full), the growth was 106% in the test on HT29 colon; 92.4% in the test on PC-3 prostate; 95.6% in the test with SK-MEL-5 melanoma; 108% in the test on UACC-62 melanoma; 94.5% in the test with LOX IMVI melanoma; 122% with SK-MEL-28 melanoma.

On to `O=C(Cn1cc(CO)nn1)Nc1nc2ccccc2s1`, for which the growth with HT29 colon is 99.5%; in the test with SNB-75 CNS it was 92.4%; in the test on SNB-19 CNS, 96.9%; in the test on U251 CNS it was 102%; with PC-3 prostate it was 96.3%; in the test with SK-MEL-5 melanoma it was 102%. In addition, the growth with UACC-62 melanoma was 97%; in the test on LOX IMVI melanoma, 95.1%; with SK-MEL-28 melanoma, 106%.

As for `O=C(O)c1ccc(-n2cc(CNc3ccc(Oc4ccccc4)cc3)c(-c3ccccc3)n2)cc1`, the growth with HT29 colon is 102%; in the test on SNB-75 CNS, 81.6%; in the test with SNB-19 CNS, 87.7%; with U251 CNS it was 83.3%; in the test with PC-3 prostate it was 96%; in the test on SK-MEL-5 melanoma, 96.8%. The growth in the test with UACC-62 melanoma was 83.4%; in the test with LOX IMVI melanoma, 90.4%; with SK-MEL-28 melanoma, 86.8%.

Take `Cc1ccc(C2=NN(c3ccc(S(C)(=O)=O)cc3)C(=O)CC2)cc1`: the growth in the test with HT29 colon is 11.1%; with SNB-75 CNS, 8.1% (active); in the test with SNB-19 CNS, 55%; in the test on PC-3 prostate, 29.3%; in the test on SK-MEL-5 melanoma, 13.9%; in the test with UACC-62 melanoma, 42.9%. In addition, the figures for the growth in the test with LOX IMVI melanoma and in the test with SK-MEL-28 melanoma were 33.7% and 51.4%, respectively.

With `COc1ccccc1-n1c(-c2csc(NC(C)=O)n2)n[nH]c1=S`, the growth was 95.1% in the test on HT29 colon; 86.5% in the test on SNB-75 CNS; 114% in the test with SNB-19 CNS; 95.4% in the test on PC-3 prostate; 99.6% in the test on SK-MEL-5 melanoma; 110% in the test on UACC-62 melanoma. Moreover, the values for the growth in the test with LOX IMVI melanoma and in the test on SK-MEL-28 melanoma were 93.1% and 109%, respectively.

In the case of `COc1ccc2c(c1)C(=O)/C(=C/c1ncc([N+](=O)[O-])n1C)O2`, the growth in the test with HT29 colon is -20.5% (active); in the test with SNB-75 CNS, 69.5%; in the test on U251 CNS, -25.4% (active); in the test on PC-3 prostate, 101%; in the test on SK-MEL-5 melanoma, -89% (active); with UACC-62 melanoma it was -68.4% (active). The growth with LOX IMVI melanoma was -68.1% (active); in the test on SK-MEL-28 melanoma it was -22.4% (active).

With `CCOC(=O)CSc1nc(-c2cc(OC)ccc2OC)cc(-c2ccc(OC)cc2)c1C#N`, the growth is 64.2% with HT29 colon; 97.5% with SNB-75 CNS; 94.2% in the test on SNB-19 CNS; 86.7% with U251 CNS; 80% in the test with SK-MEL-5 melanoma; 71% with UACC-62 melanoma. Further, the growth with LOX IMVI melanoma is 85.5%; in the test on SK-MEL-28 melanoma, 84.8%.
